Hits are enriched below; roughly 7.6% of the tested compounds scored in any of these assays.
BRCA1 expr up – BRCA1 expression activation; Potency, µM (top dose mostly 46.1 µM), for the others: at the highest dose activation, most hits filed as activators; hit rate 1.1% among 380,000; MCF7-BRCA1-FFLuc reporter, luminescence, 48 h; response scale: scaled: vehicle 0%, 10 µM genistein 100%; AID 624202; note: potency is the fitted concentration of half-maximal effect; nearly all actives have a fitted effect of over 80% in size
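MCF7-BRCA1-FFLuc, 2000 cells/well; 2 h attach, 37 °C/5% CO2; compound 48 h; luciferase substrate 15 min; luminescence end-point. Norm. to genistein 10 microM max activation and DMSO; concentration-response curves fitted.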
RORgamma inh – blocks mouse ROR gamma transcriptional activity | Drosophila S2 Gal4-RORgamma UAS-luciferase reporter, 20 h | hit rate 5.4% among 310,000 | Potency, µM (titrated, usually from 53.6 µM), inactives show top-dose activity change, negative = inhibition, hits mostly inhibitors | AID 2551; note: potency is the fitted concentration of half-maximal effect; % is set by controls: 0 for no effect and ±100 for the full control effect; nearly all actives have a fitted effect of over 60% in size
Target sequence (P51450 whole entry, looked up, the tested form may be a part): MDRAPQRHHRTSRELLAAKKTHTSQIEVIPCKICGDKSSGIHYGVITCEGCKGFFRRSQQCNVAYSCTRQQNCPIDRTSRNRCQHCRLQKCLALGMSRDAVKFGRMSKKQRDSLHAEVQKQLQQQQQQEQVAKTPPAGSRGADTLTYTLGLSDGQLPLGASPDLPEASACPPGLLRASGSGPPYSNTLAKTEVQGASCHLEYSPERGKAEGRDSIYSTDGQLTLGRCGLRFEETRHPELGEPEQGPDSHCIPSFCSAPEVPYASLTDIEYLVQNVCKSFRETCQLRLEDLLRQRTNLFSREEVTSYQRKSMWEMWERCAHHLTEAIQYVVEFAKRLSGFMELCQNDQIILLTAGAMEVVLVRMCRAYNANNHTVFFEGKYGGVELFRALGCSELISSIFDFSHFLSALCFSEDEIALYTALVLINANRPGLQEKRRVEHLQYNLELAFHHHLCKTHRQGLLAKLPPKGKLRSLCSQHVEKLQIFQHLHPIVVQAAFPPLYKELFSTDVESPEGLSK
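ROR gamma transcriptional activity was tracked as Gal4-UAS luciferase output in stably transfected Drosophila Schneider cells, with compound added 1 hr before 700 uM copper sulfate induction and a 20 hr ambient-temperature incubation.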
ELG1 DNA repair – inhibitors of ELG1-dependent DNA repair in HEK293T cells | Potency, µM (titrated, usually from 46.1 µM), for the others: at the highest dose activity change, negative = inhibition, most hits filed as inhibitors | hit rate 2.3% among 330,000 | HEK293T ELG1-luciferase reporter, luminescence, 16 h; DNA damage induced by 5-fluorouridine | AID 504467; note: potency is the fitted concentration of half-maximal effect; % is set by controls: 0 for no effect and ±100 for the full control effect; nearly all actives have a fitted effect of over 55% in size
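Quantitative HTS, concentration-response format. 2,000 cells/well co-treated with 5-fluorouridine and compound, 16 hr in 5% CO2 at 37 °C; ONE-Glo luminescence read after 30 min.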
Giardia kill – Giardia lamblia killing. Giardia lamblia trophozoite viability. activity change, % at 7.66 µM, hits read low. hit rate 0.15% among 340,000; in the data active = activity change below about -80%; inconclusive = between about -30% and that limit;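 note: parasites exposed to compound for two days anaerobically before the ATP read; % is set by controls: 0 for no effect and ±100 for the full control effect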
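Trophozoites 100 cells/well + cpd; 48 hrs, 37 deg C, anaerobic. ATPLite 1-Step added, 15-30 min RT, luminescence read (ATP-based viability).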
VP16 counter – counter-screen for ROR gamma inhibitors: Gal4-VP16 reporter | Drosophila S2 Gal4-VP16 UAS-luciferase, luminescence, 20 h | Potency, µM (series often up to 53.6 µM), inactives show at the highest dose activity, negative = inhibition, usual class: inhibitors | hit rate 3.5% among 310,000;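 note: Gal4-VP16 expression switched on by copper sulfate through the metallothionein promoter; potency is the fitted concentration of half-maximal effect; % is set by controls: 0 for no effect and ±100 for the full control effect; nearly all actives have a fitted effect of over 50% in size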
p53 reactivator – re-activators of mutant p53; H1299 p53-A138V BP100-luciferase reporter, luminescence, 24 h; Potency, µM (series often up to 92.2 µM), for the others: at the top dose activity change, positive = activation, actives largely listed as activators; hit rate 0.063% among 320,000; note: potency is the fitted concentration of half-maximal effect; % of control where 0% means no effect; nearly all actives have a fitted effect of over 45% in size
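H1299 (p53-null), stable ts p53-A138V + BP100-Luc; 1000 cells/well, Opti-MEM/10% FBS; cpd 4 pt, 1:5; 24 h, 37 deg C, 5% CO2; detection reagent 10 min RT; luminescence.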
Active calls of the source: *; ? = inconclusive; · = no result given; [ ] = another dose, or the depositor's remark. Unless noted, calls come from the whole dose curve; as a rule, active = well fitted curve in the direction sought with a large enough effect; inconclusive = small, poorly fitted or top-dose-only effect, or another doubt; inactive = no such curve, though single readings can be large; an effect the other way counts as inactive or inconclusive.

SMILES | BRCA1 expr up | RORgamma inh | ELG1 DNA repair | Giardia kill | VP16 counter | p53 reactivator
Fc1ccccc1C1c2cccn2CCN1C(=S)Nc1cccc(Br)c1 (configuration not stated) | -0.7% | 12.6µM* | ? | -10.2 | ? | 4.4%
COc1cc(/C=C2\SC(=S)N(CCC(=O)Nc3ccccc3O)C2=O)cc(OC)c1OC | -52.6% | 31.9% | 7.3µM* | -3.1 | ? | 12.1%
O=C(Nc1ncc(Cc2ccccc2Cl)s1)C1CCCO1 (configuration not stated) | 4.47µM* | -70.0% | ? | 8.2 | ? | 14.1µM*
Cc1ccc(-c2noc(C3CCN(S(=O)(=O)c4ccc5c(c4)OCCO5)CC3)n2)o1 | -53.4% | 16.5%[10 µM] | 23.1µM* | 3.8 | ? | -10.4%
Cc1cccc(-c2noc(-c3ccc(NCc4ccco4)c([N+](=O)[O-])c3)n2)c1 | 0.0% | · | · | · | · | ·
COc1ccccc1NC(=O)CN1CCN(CC(=O)Nc2cc(C)ccc2OC)CC1 | -17.0% | -16.0% | ? | 11.6 | 3.3% | -5.1%
COC(=O)c1ccccc1NC(=O)N1CSC[C@H]1C(=O)OC | -5.1% | -16.6% | 1.8% | -7.0 | 5.4% | 0.7%
O=C(c1c(F)cccc1F)N1CCN(c2cccc(C(F)(F)F)c2)CC1 | -26.5% | ? | -24.5% | 3.8 | 17.8µM* | -4.0%
CN(C)S(=O)(=O)c1ccc2c(c1)nnn2CCNC(=O)Nc1ccc(Br)cc1 | 12.5% | · | · | · | · | ·
COc1cccc2[nH]c3c(N4CCCCC4)ncnc3c12 | 30.2% | -37.6% | ? | -6.7 | 0.6% | 7.1%
Cc1ccc(S(=O)(=O)Cc2ccc(C(=O)N3CCN(c4cc(C)ccc4C)CC3)o2)cc1 | -77.8% | 11.2% | -16.1% | 10.7 | 4.0% | -4.1%
O=C(N/N=C/c1ccccn1)c1cc(C2CC2)nc2ccccc12 | -32.3% | 10µM* | -2.8% | -3.2 | 12.6µM* | 10.4%
O=C(NCCCN1CCOCC1)c1cc(S(=O)(=O)N2CCOCC2)c(Cl)cc1Cl | -13.3% | · | 11.9% | -15.4 | · | 10.3%
O=C(N/N=C/c1ccccn1)c1ccc(Cl)c(Cl)c1 | · | ? | ? | · | 0.631µM* | ?
Cc1ccc(NC(=O)c2cc(=O)n(Cc3ccccc3)c(=O)[nH]2)cc1C | -16.1% | 25.9% | -9.8% | -4.2 | 3.5% | 0.9%
CCCCOC(=O)c1ccc(NC(=O)c2nn(C)cc2Br)cc1 | 23.0% | 37.3% | 3.1% | -2.7 | 3.55µM* | 2.2%
COCCn1c(-c2ccc(F)cc2)nc2oc3cc(OC)ccc3c(=O)c2c1=O | -30.1% | -16.8% | -13.7% | 2.6 | -4.7% | -3.7%
COc1ccc2nc(NC(=O)c3ccc([N+](=O)[O-])o3)sc2c1 | -86.7% | ? | ? | -96.7* | 11.2µM* | ·
C=CCNc1nc(Nc2ccc([N+](=O)[O-])cc2)nc(N2CCCC2)n1 | -36.0% | 0.891µM* | ? | 7.0 | -4.2% | 2.9%
O=C(Nc1ccc2c(c1)C(=O)OC2)c1ccc(Cl)cc1 | 0.0% | -4.7% | 14.3% | 9.7 | 8.6% | 3.8%
S=C(S)O[C@@H]1C[C@@H]2C[C@H]1[C@@H]1CCC[C@H]21 | · | 0.562µM* | · | · | 1µM* | ·
CCOC(=O)CC1NCCc2c1[nH]c1ccc(OC)cc21 (configuration not stated) | -9.5% | 11.6% | 7.5% | 4.2 | 4.5% | 4.6%
CO[C@H]1[C@H](O[C@H]2O[C@@H](C)[C@@H](O[C@@H]3C[C@](C)(O)[C@H](OC(=O)CC(C)C)[C@H](C)O3)[C@@H](N(C)C)[C@@H]2O)[C@@H](CC=O)C[C@@H](C)[C@@H](O)/C=C\C=C/C[C@@H](C)OC(=O)C[C@H]1OC(C)=O | · | -11.6%[2.98 µM] | · | · | 2.8%[17 µM] | ·
Cc1ccc(OC(C)C(=O)Nc2cc(C)on2)cc1 (configuration not stated) | -1.8% | -21.3% | 4.7% | -12.5 | -8.6% | 8.1%
S=C(Nc1ccccc1Cl)N1CCCC(c2ccccc2)=N1 | -42.3% | -20.0% | 0.4% | -7.6 | 1.2% | 7.8%
SMILES | BRCA1 expr up | RORgamma inh | ELG1 DNA repair | Giardia kill | VP16 counter | p53 reactivator
Cn1c(N2CCN(C(c3ccccc3)c3ccccc3)CC2)nc2ccccc21 | -46.3% | 11.2µM* | ? | 6.0 | 12.6µM* | -41.5%
C=CCn1c(=S)[nH]c2nc3c(cc2c1=O)CCCC3 | 62.8% | 7.08µM* | 22.9% | 13.3 | 7.08µM* | ?
COc1cc(S(=O)(=O)N2CCN(Cc3cccs3)CC2)ccc1NC(C)=O | -41.7% | · | 18.4% | -21.7 | · | 5.1%
CCc1nnc(N/N=C/c2c(Cl)cccc2Cl)n1N | -6.5% | ? | 20.0% | -10.3 | ? | -3.9%
C/C(=C\C(=O)c1ccccc1)Nc1ccc2c(c1)OCO2 | 7.94µM* | -10.8% | ? | 1.8 | 18.7% | ?
Cc1cc(O)cc(O[C@H]2OC(CO)[C@H](O)[C@@H](O)[C@H]2O)c1 (some centres not stated) | 28.2% | 1.7% | -0.5% | 9.4 | 3.8% | 8.5%
CCC1NC(=S)NC(C)=C1C(=O)c1ccccc1 (configuration not stated) | -0.3% | 10µM* | 9.4% | -24.2 | -20.9% | 1.4%
CCOc1ccc(CN2CCNC(=O)C2CC(=O)O)cc1 (configuration not stated) | 5.2% | 5.7% | 1.7% | 4.1 | 0.2% | 3.8%
O=[N+]([O-])c1ccc(/C=C/c2ccc3cccc(O)c3n2)cc1 | 67.5% | 2.51µM* | ? | -11.9 | ? | ?
c1ccc2c(Nc3nc(N4CCOCC4)c4ccccc4n3)cccc2c1 | -68.8% | -13.4% | 23.1µM* | 6.1 | ? | -1.0%
Cc1ccnc(NC(=S)NC(=O)c2cccs2)c1 | 82.7% | 2.24µM* | ? | ? | 3.98µM* | ·
COc1ccc(-n2cnnc2SCC(=O)N2CCN(c3ccccc3)CC2)cc1 | 11.2% | 24.7% | ? | -18.7 | 3.4% | -4.2%
COc1ccc(S(=O)(=O)NN(C)c2ncc(C(F)(F)F)cc2Cl)cc1 | -5.7% | 3.98µM* | 18.6% | 0.1 | ? | -0.8%
CNC(=O)c1[nH]cnc1C(=O)Nc1ccc(Cl)cc1 | -31.2% | 3.98µM* | ? | 8.1 | 7.08µM* | 3.2%
O=[N+]([O-])c1ccc(/C=N/Nc2ccccn2)cc1 | 1.41µM* | 4.4% | ? | -17.2 | -8.9% | 17.8%
CCOC(=O)c1ccc(NC(=O)c2ccc(NS(C)(=O)=O)cc2)cc1 | -7.1% | -3.5% | -3.9% | -27.3 | -6.9% | -8.9%
Clc1ccc(-c2cn3cc(Cl)ccc3n2)cc1 | 20.6% | 10µM* | ? | -19.4 | 12.6µM* | -0.5%
CCOC(=O)CC1CCCCN1C(=O)c1cc(COc2cccc3cnccc23)on1 (configuration not stated) | -13.3% | ? | ? | -16.5 | 3.98µM* | -9.9%
COc1cc(/C=N/N=C2/NC(=O)C(Cc3ccc(F)cc3)S2)ccc1O (configuration not stated) | -39.5% | 12.6µM* | ? | -1.9 | ? | 6.5%

Source: PubChem BioAssay
